Data as given in PubChem BioAssay (EPA / NIEHS).
Several values for one entry are separate records, joined by “and”; a condition that tells them apart may be missing. Equal entries are not always repeated. Inconclusive results are not listed. Activity calls are given as the source filed them. The calls were made as follows: active = hit-call score of the fitted dose curve at least 0.9, where 1 is the maximum; inconclusive = response in the unintended direction; inactive = score below 0.9.

Tested on: zebrafish Estrogen Receptor (ER2a), gene 317734
Test: ATG_zfER2a_XSP2: Attagene TRANS-FACTORIAL Multi-Species (XSP2) HepG2 Assay for zebrafish Estrogen Receptor (ER2a) (AID 2283818);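 also: hits raise reporter mRNA so AC50 reflects activation of zebrafish ER2a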
Protocol: ATG_XSP2_multi-species_TRANS is a cell-based, multiplexed assay created by modifying the existing Attagene TRANS-FACTORIAL system to include a panel of nuclear receptors from some or all the following species: human (Homo sapiens), mouse (Mus musculus), frog (Xenopus laevis), zebrafish (Danio rerio), chicken (Gallus gallus), and turtle (Chrysemys picta). The ECOTOX-FACTORIAL format uses HepG2, a human liver cell line, with measurements taken at 24 hours after chemical dosing in a 24-well plate. Xsp2 included 3 nM 6-alpha-fluorotestosterone and 1.5 nM norgestrel to stimulate the androgen receptor.ATG_zfER2a_XSP2 is one of 29 assay components measured or calculated from the ATG_XSP2_multi-species_TRANS assay. It is designed to make measurements of mRNA induction, a form of inducible reporter, as detected with fluorescence intensity signals by Reverse transcription polymerase chain reaction (RT-PCR) and Capillary electrophoresis technology.The assay endpoint ATG_zfER2a_XSP2 was analyzed in the positive analysis fitting direction relative to DMSO as the negative control and baseline of activity. Using a type of inducible reporter, measures of mRNA for gain-of-signal activity can be used to understand the reporter gene at the transcription factor-level as they relate to the gene ER. Furthermore, this assay endpoint can be referred to as a primary readout, because this assay has produced multiple assay endpoints where this one serves a reporter gene function. To generalize the intended target to other relatable targets, this assay endpoint is annotated to the nuclear receptor intended target family, where the subfamily is steroidal.
Human liver HepG2 cells are transiently transfected with multiple reporter transcription units (MRTUs) in 6-well plates using FuGene 6 reagent (Roche; 3 ml FuGene/1 mg DNA). The MRTU constructs are regulated by a cis-regulating element (promoter). […] A major difference between the CIS and TRANS system is that in CIS activities of endogenous TFs are measured, whereas the TRANS assay evaluates changes in activities of exogenous, chimeric NR-Gal4 proteins. […] At the end of 24 hour incubation, total RNA was isolated using TriZol reagent (Invitrogen). The isolated RNA is then reverse-transcribed using oligo(dT) primer and Mo-MLV reverse transcriptase (Invitrogen) with DNAse I (Ambion) treatment for 30 min. The one-tenth of the produced cDNA was amplified by PCR using Taq DNA polymerase (Invitrogen) and two reporter sequence-specific primers. The PCR products were fluorescently labeled by primer extension with 6-arboxyfluorescein (6-FAM) 5'-labeled reporter sequence-specific primer (2 min at 95 C, 20 s at 68 C and 10 min at 72 C) and these products were digested with 5U of HpaI (New England Biolabs) for 2h at 37 C. The fragments were purified using Qiaquick PCR columns (Qiagen), analyzed on an ABI 3130xL genetic analyzer (Applied Biosystems) with peak positions identified by using a set of X-rhodamine (ROX)-labeled MapMarker1000 molecular weight standards (BioVentures). The raw capillary electrophoresis data was processed using Attagraph software (Attagene).

Structure (SMILES)	outcome	AC50
C=C(C)CN(CC)c1c([N+](=O)[O-])cc(C(F)(F)F)cc1[N+](=O)[O-]	inactive	
COP(=S)(OC)Oc1ccc([N+](=O)[O-])c(C)c1		44.9 µM (active)
CC1(C)CCC(=Cc2ccc(Cl)cc2)C1(O)Cn1cncn1 (stereo not given)	inactive	
N#Cc1c[nH]cc1-c1cccc2c1OC(F)(F)O2		25.8 µM (active) and 2.71 µM (active)
Cc1c(COC(=O)[C@@H]2[C@H](/C=C(\Cl)C(F)(F)F)C2(C)C)cccc1-c1ccccc1	inactive	
CCN(CC)C(=O)C(C)Oc1cccc2ccccc12 (stereo not given)	inactive	
CC(C)NC(=O)N1CC(=O)N(c2cc(Cl)cc(Cl)c2)C1=O	inactive	
COP(=S)(OC)SCn1nnc2ccccc2c1=O	inactive	
CC1(C)C(C=C(Cl)Cl)C1C(=O)OC(C#N)c1cccc(Oc2ccccc2)c1 (stereo not given)	inactive	
CSC(=O)c1c(C(F)F)nc(C(F)(F)F)c(C(=O)SC)c1CC(C)C	inactive	
